# According to PubChem BioAssay:
# Active and inactive are the calls of the source. Unless noted, how the calls were made is not given here.
# Tests used:
# [1] = Plasmodium falciparum growth inhibition, primary screen, strain 3D7, DAPI fluorescence, 100 nL (AID 1184);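 further: parasites grown inside human red blood cells in medium with human serum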; settings: P. falciparum 3D7 growth, 3 d, higher = more signal
# [2] = biological target: Homeobox protein Hox-A13 (Mus musculus) (UniProt Q62424); experiment: inhibitors of HoxA13-DNA binding, primary screen, biochemical, fluorescence polarization, labeled oligonucleotide (AID 1185); settings: 15 min, higher = more signal, called active from +8 up or from −8 down
# [3] = inhibitors of hydroxyurea-induced Chk1 phosphorylation, primary screen, imaging, HeLa, phospho-Chk1 antibody, percent positive cells (AID 1186); settings: hydroxyurea-induced phospho-Chk1 immunofluorescence imaging, higher = more signal
# [4] = inhibitors of hydroxyurea-induced Chk1 phosphorylation, primary screen, imaging, HeLa, phospho-Chk1 nuclear intensity (AID 1187); settings: hydroxyurea-induced phospho-Chk1 immunofluorescence imaging, higher = more signal; further: test concentration not given here
# Homeobox protein Hox-A13 (Mus musculus), sequence (Q62424 whole entry, looked up): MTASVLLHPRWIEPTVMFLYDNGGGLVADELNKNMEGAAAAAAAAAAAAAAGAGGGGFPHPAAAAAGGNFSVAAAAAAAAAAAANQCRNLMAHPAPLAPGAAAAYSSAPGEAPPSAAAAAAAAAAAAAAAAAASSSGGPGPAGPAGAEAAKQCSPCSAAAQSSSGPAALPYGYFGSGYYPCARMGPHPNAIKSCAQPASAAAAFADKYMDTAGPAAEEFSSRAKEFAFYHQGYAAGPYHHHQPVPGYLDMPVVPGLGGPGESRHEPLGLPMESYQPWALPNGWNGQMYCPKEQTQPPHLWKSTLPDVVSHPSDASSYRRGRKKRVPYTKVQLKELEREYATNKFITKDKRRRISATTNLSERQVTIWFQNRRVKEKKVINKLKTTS
Structure (SMILES),z-score [1],z-score [2],z-score [3],z-score [4]
NCCCCCCNC(=O)[C@@H]1C[C@@H]2C(=O)N[C@@H](Cc3ccccc3)C(=O)N2[C@@H]1c1ccc(O)cc1,-0.18,-1.74 (inactive),1 (inactive),0.982 (inactive)
COC(=O)C(CC#Cc1ccc2c(c1)[C@]1(C(=O)N2)[C@H](C(N)=O)[C@H]2C(=O)O[C@H](c3ccccc3)[C@H](c3ccccc3)N2[C@@H]1c1ccc(O)cc1)C(=O)OC,-0.91,-3.34 (inactive),0.16 (inactive),0.819 (inactive)
CC(C)(C)OC(=O)CC[C@@]1(C(=O)NCc2ccccc2)N=C(c2ccc(OCCCO)cc2)O[C@@H]1c1ccccc1CN=[N+]=[N-],-2.72,-0.088 (inactive),-0.763 (inactive),-0.84 (inactive)
COCCCNC(=O)[C@@]1(Cc2ccccc2)N=C(c2ccc(OCCCO)cc2)O[C@H]1c1ccccc1N=[N+]=[N-],-2.43,-3.11 (inactive),-0.362 (inactive),-0.373 (inactive)
COc1ccc(/C=C/C(=O)c2cccc(OCC(=O)OC(C)(C)C)c2)cc1,-0.732,-3.31 (inactive),-0.0499 (inactive),0.373 (inactive)
CCCNC(=O)[C@@]1(Sc2ccc(C)cc2)CC(=O)N(Cc2cc(C(F)(F)F)cc(C(F)(F)F)c2)[C@@H]1c1ccc(CO)cc1I,-0.975,-2.86 (inactive),-0.661 (inactive),-0.6 (inactive)
COCCOC(=O)N1C(=O)[C@@]2(c3cc(C#CC4(O)CCCCCC4)ccc31)[C@H](c1ccc(O)cc1)N1[C@H](c3ccccc3)[C@H](c3ccccc3)OC(=O)[C@H]1[C@@H]2C(N)=O,-0.5,-2.38 (inactive),0.178 (inactive),0.0653 (inactive)
COc1ccc([Si](C)(C)[C@H]2[C@H](CCO)O[C@@]3(C(=O)N(Cc4ccc(N5C(=O)c6cccc7cccc5c67)cc4)c4ccccc43)[C@@H]2C)cc1,-1.23,-0.82 (inactive),-1.48 (inactive),-1.39 (inactive)
CC(=O)OC(C/C=C\B1OC(C)(C)C(C)(C)O1)c1ccccc1 (stereo unspecified),-1.41,-1.28 (inactive),-0.873 (inactive),-1.16 (inactive)
CCCCCN1CC=CC23O[C@@H]4/C=C\CCC(C)OC(=O)C4[C@H]2C(=O)N(CCO)[C@@H]3C1=O (stereo partly specified),-1.41,-3.89 (inactive),-0.174 (inactive),0.125 (inactive)
CC(C)(C)OC(=O)CC[C@]1(C(=O)NCc2ccccc2)N=C(c2ccc(OCCCO)cc2)O[C@H]1c1ccccc1N=[N+]=[N-],-2.16,-0.908 (inactive),-0.328 (inactive),0.252 (inactive)
CC(C)C[C@@H]1NC(=O)[C@@]23C(=O)N[C@@H](Cc4ccccc4)C2[C@H](C)[C@@]2(C)O[C@H]2C3/C=C/C/C=C\CNC(=O)[C@H](Cc2ccccc2)NC1=O (stereo partly specified),-1.46,-5.15 (inactive),0.03 (inactive),0.356 (inactive)
CCOC(=O)C[C@H]1[C@H](OC(=O)c2cc3ccccc3oc2=O)[C@@H](NC(=O)c2ccccc2)c2cc(OCCCO)ccc2N1C(=O)Cc1ccc(OC)cc1,-2.11,-0.814 (inactive),-0.35 (inactive),-0.0607 (inactive)
COC(=O)C(CC#Cc1ccc2c(c1)[C@]1(C(=O)N2)[C@H](c2ccccc2OCCO)N2[C@H](c3ccccc3)[C@H](c3ccccc3)OC(=O)[C@H]2[C@@H]1C(=O)N1CCCCCCC1)C(=O)OC,-2.2,3.62 (inactive),0.114 (inactive),0.72 (inactive)
COCCOC(=O)N1C(=O)[C@@]2(c3cc(C#CCNC(N)=O)ccc31)[C@H](c1ccccc1OCCO)N1[C@H](c3ccccc3)[C@H](c3ccccc3)OC(=O)[C@H]1[C@@H]2C(=O)Nc1nc2ccccc2s1,-1.89,1.57 (inactive),-0.298 (inactive),-0.154 (inactive)
COc1ccc(C#Cc2ccc3c(c2)[C@]2(C(=O)N3)[C@H](c3ccc(O)cc3)N3[C@H](c4ccccc4)[C@H](c4ccccc4)OC(=O)[C@H]3[C@@H]2C(=O)N2CCN(c3ncccn3)CC2)cc1,-2.28,0.562 (inactive),0.396 (inactive),0.583 (inactive)
C=C(/C(=C/C[C@H](OC(C)=O)c1cccc(OCCO)c1)c1cc(C(=O)OC)ccc1OC)C(C)C,-1.79,-4.34 (inactive),0.209 (inactive),0.641 (inactive)
COc1c(C)cc(-c2cc3c(c(CCc4ccccc4)n2)[Si](C(C)C)(C(C)C)OC3)cc1C,-0.633,-0.207 (inactive),-0.666 (inactive),-0.461 (inactive)
O=C(NCc1ccccc1)[C@@H]1c2ccccc2C(=O)N(Cc2ccccc2Cl)[C@H]1c1ccc(CO)cc1,0.187,-0.497 (inactive),-0.0434 (inactive),0.206 (inactive)
COCCOC(=O)N1C(=O)[C@@]2(c3cc(C#CCCO)ccc31)[C@H](c1ccccc1OCCO)N1[C@H](c3ccccc3)[C@H](c3ccccc3)OC(=O)[C@H]1[C@@H]2C(=O)NC[C@H](O)c1ccccc1,-2.08,-0.117 (inactive),-0.29 (inactive),-0.429 (inactive)

Structure (SMILES),z-score [1],z-score [2],z-score [3],z-score [4]
C=CCN1C(=O)[C@@]2(O[C@@H](CCn3cc(CCO)nn3)[C@H]([Si](C)(C)c3ccc(OC)cc3)[C@H]2C)c2cc(N3C(=O)c4cccc5cccc3c45)ccc21,-2.85,-5.26 (inactive),-1.11 (inactive),-0.144 (inactive)
C=CC[C@]1(C(=O)N(C)C)N=C(c2ccc(OCCCO)cc2)O[C@H]1c1ccccc1CN=[N+]=[N-],-2.49,-4.33 (inactive),-0.0783 (inactive),0.347 (inactive)
COc1ccc([Si](C)(C)[C@H]2[C@H](CC(=O)N(CCO)Cc3ccccc3)O[C@@]3(C(=O)N(Cc4ccc(N5CCC5=O)cc4)c4ccccc43)[C@@H]2C)cc1,-1.24,-0.622 (inactive),-0.632 (inactive),-0.0543 (inactive)
C=C(C(=O)CC[C@H](OC(C)=O)c1ccc(CO)o1)C(C)C,-2.1,-2.79 (inactive),-0.17 (inactive),-0.428 (inactive)
O=C(O)[C@H]1C[C@H]2C(=O)NCC(=O)N2[C@H]1c1cccc(OCCO)c1,-0.52,-3.76 (inactive),0.328 (inactive),0.212 (inactive)
CC(C)C[C@@H]1NC(=O)[C@@H]2C[C@H](C(=O)NCCCCCNC(=O)CS)[C@H](c3cccc(OCCO)c3)N2C1=O,-0.37,-2.89 (inactive),0.611 (inactive),0.419 (inactive)
O=C1c2ccccc2[C@@]2(Cc3ccccc3N(CC(F)(F)F)C2=O)[C@H](c2ccc(CO)cc2)N1Cc1ccccc1C(F)(F)F,0.226,-0.0255 (inactive),-0.563 (inactive),-0.816 (inactive)
[N-]=[N+]=Nc1ccccc1[C@H]1OC(c2ccc(OCCCO)cc2)=N[C@@]1(Cc1ccccc1)C(N)=O,-1.96,-3.95 (inactive),-0.313 (inactive),-0.179 (inactive)
COC(=O)C1=CC(c2ccc(CO)cc2)=CC(c2cccs2)N(C)C=C1C(=O)OC (stereo unspecified),-1.75,-6.41 (inactive),-0.261 (inactive),-0.22 (inactive)
C[N+](C)(C)CCCCNC(=O)[C@@H]1C[C@@H]2C(=O)NCC(=O)N2[C@@H]1c1cccc(OCCO)c1,-0.664,-1.4 (inactive),0.469 (inactive),1.31 (inactive)
CCCC[C@@H](O)C1=C(C)C[C@H]2C(=O)N(C)C(=O)[C@H]2[C@H]1CO,-1.46,-3.63 (inactive),-0.425 (inactive),-0.185 (inactive)
COC(=O)[C@@]1(CCC(=O)OC(C)(C)C)COC(c2ccc(OCCCO)cc2)=N1,-0.478,-2.57 (inactive),-0.14 (inactive),0.264 (inactive)
C[N+](C)(C)CCCC[C@@H]1NC(=O)[C@H]2C[C@@H](C(=O)NCCCCCN)[C@@H](c3cccc(OCCO)c3)N2C1=O,-1.09,-2.19 (inactive),0.287 (inactive),0.7 (inactive)
O=C(NC1CC1)[C@@H]1c2ccccc2C(=O)N(Cc2ccccc2C(F)(F)F)[C@H]1c1ccc(CO)cc1,-0.358,-1.7 (inactive),-0.14 (inactive),0.177 (inactive)
C=CCNC(=O)[C@H]1[C@@H]2C(=O)O[C@@H](c3ccccc3)[C@@H](c3ccccc3)N2[C@@H](c2ccc(OCCO)cc2)[C@]12C(=O)Nc1ccc(C#CCCO)cc12,-0.739,-3.71 (inactive),-0.229 (inactive),-0.205 (inactive)
CC1CC/C=C\[C@H]2OC34C=CCN(C(C)C)C(=O)[C@H]3N(C(CO)C(C)C)C(=O)[C@@H]4C2C(=O)O1 (stereo partly specified),0.639,-4.54 (inactive),-0.686 (inactive),-0.549 (inactive)
CN1C=C(C(=O)OCCS(C)(=O)=O)C(C(=O)OCCS(C)(=O)=O)=CC(CCCO)=CC1c1cccs1 (stereo unspecified),-0.654,-5.5 (inactive),-0.084 (inactive),-0.389 (inactive)
C[N+](C)(C)CCCC[C@@H]1NC(=O)[C@@H]2C[C@H](C(=O)NCCCCCNC(=O)CS)[C@H](c3ccc(O)cc3)N2C1=O,-0.34,-1.22 (inactive),-0.536 (inactive),-0.272 (inactive)
COc1ccc(C#Cc2ccc3c(c2)[C@]2(C(=O)N3)[C@H](c3ccc(O)cc3)N3[C@H](c4ccccc4)[C@H](c4ccccc4)OC(=O)[C@H]3[C@@H]2C(N)=O)cc1,-1.17,-0.123 (inactive),0.186 (inactive),0.381 (inactive)
